# According to the supplement of paper PMC10338343:
# ± gives the standard deviation.
# Test system: MILI (PIWIL2) piRISC loaded with L1MC piRNA (26 nt);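 also: 1 nM active piRISC with 0.1 nM target library at 33 °C single turnover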
# Assay: pre-steady-state target cleavage rate (min^-1); guide: L1MC piRNA 5'p-UAACUAAAUACUAUGCAAGCUGUAGG; higher = faster piRNA-guided slicing of the target
# Settings: auxiliary factor: none (no GTSF1)
# Method in brief: (§1)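 In HEPES–potassium acetate buffer at 33 °C, […] transcribed, DNA-blocked target RNA library was mixed with 1 nM active affinity-purified piRISC carrying one synthetic guide, with or without 500 nM GTSF1 partner protein, for 0–8 or 0–960 min. Uncleaved targets were sequenced and normalised to depth and to weakly complementary targets; three trials were pooled and k3 was capped at 0.0001 min^-1. The pre-steady-state cleavage rate followed from a burst-and-steady-state fit.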
row,Sequence,pre-steady-state target cleavage rate
1,UCCUGGAUGUCGUUGCUUAGUAUUUUGUUA,0.00381 ± 0.0029
2,UCCUCCUACAGCUUGCAUUGUAUUUACUUA,0.00286 ± 0.0022
3,UCCUGGAUGUCGUUGCGUAGUAUUUAGUUA,0.00779 ± 0.0026
4,UCCUGGUACAGCUAGCAUACUAUUUAGUUA,0.00435 ± 0.0028
5,UCCUGGAACAGCUAGCAUAGUUUUUAGUUA,0.00311 ± 0.0024
6,UCCUGGUACUGCAUGCAUAGUAUUUAGUUA,0.00932 ± 0.0034
7,UCCUGGAUGAGCUUGCAUAUUAUUUAGUUA,0.00304 ± 0.003
8,UCCUGGUACAGCUUGCAUAGUAUUUAUUUA,0.0109 ± 0.0041
9,UCCUGGAUGAGCUUGCAUAGUAUAAUGUUA,0.00329 ± 0.0028
10,UCCUCCUACAGCAACCAUAGUAUUUAGUUA,0.00404 ± 0.002
11,UCCUGGAACAGCUUUGCAUAGUAUUUAGUUA,0.00711 ± 0.0027
12,UCCUGGAUGAGCUUGGUUAGUAUUUAGUAA,0.0063 ± 0.0023
13,UCCUGGAUCAGCUUGCAUAGUUUUUUGUUA,0.00417 ± 0.0027
14,UCCUGGAUGUGCAUGCAUAGUAUUUUGUUA,0.00327 ± 0.0032
15,UCCUGGUACAGGUUGCAUAGUAUAUAGUUA,0.00855 ± 0.0029
16,UCCUCCUUCAGCUUGCAUACUAUUUAGUUA,0.00296 ± 0.0027

# Test system: EfPiwi piRISC loaded with L1MC piRNA (26 nt)
# Assay: pre-steady-state target cleavage rate (min^-1); auxiliary factor: 500 nM Ephydatia muelleri Gtsf1; guide: L1MC piRNA 5'p-UAACUAAAUACUAUGCAAGCUGUAGG; MIWI and MILI are mouse PIWI proteins and EfPiwi is from a freshwater sponge; tags in brackets are library labels; higher = faster piRNA-guided slicing of the target
# Settings: not given
# Method in brief: as §1
row,Sequence,pre-steady-state target cleavage rate
1,UCCUGGAACAGUCUUGCAUAGUAUUUAGUUA,0.00822 ± 0.0027
2,UCCUCCUAGAGCUUGCAAAGUAUUUAGUUA,0.0214 ± 0.006
3,UCCUGGAACAGCUUGCAUAGUAGUUUAGUUA,0.0047 ± 0.0024
4,UCCUGGAACAGCUUGGAAAGUAUUUAGUUA,0.0164 ± 0.0053
5,UCCUGGAUCUGCUUGCAUUGUAUUUAGUUA,0.00657 ± 0.003
6,UCCUGGUACUGCAUGCAUAGUAUUUAGUUA,0.0111 ± 0.0032
7,UCCUCCUACAGCAACCAUAGUAUUUAGUUA,0.00322 ± 0.0025
8,UCCUGGAACAGCUUUGCAUAGUAUUUAGUUA,0.0309 ± 0.0082
9,UCCUCCUUCAGCUUGCAUACUAUUUAGUUA,0.00784 ± 0.0025
